High-throughput results (PubChem BioAssay)
The list is a sample of the results.
aSyn UTR act: Activators via SNCA 5'UTR binding, MLPCN; alpha-synuclein 5'UTR reporter, activators screen; activity score, % (tested at 7.5 µM), hits read low; 7.1% of 300,000 active; in the data active = activity score below about -60%
Active calls of the source: *.

SMILES | aSyn UTR act
S=C(Nc1ccc(Br)cc1)NC1CCCCC1 | -119.0*
Cc1nn(-c2nc3ccccc3s2)c(N)c1-c1ccccc1 | -224.2*
CCOC(=O)CSc1nc2cc(OC)ccc2cc1C#N | -109.0*
COc1ccc(NC(=O)CCOc2ccccc2)cc1 | -125.7*
CC1CC(C)CN(C(=O)c2cc3ccccc3o2)C1 (stereo not given) | -70.1*
COc1ccc(OCc2cc(C(=O)N3CCC(OC)CC3)no2)c2ccccc12 | -69.5*
O=[N+]([O-])c1ccccc1-c1cc(-c2ccccc2O)n[nH]1 | -256.5*
NC(=O)C1(N2CCCCC2)CCN(C2CC(=O)NC2=O)CC1 (stereo not given) | -85.6*
Cc1cc(SCC(=O)c2ccccc2)nc(=O)[nH]1 | -106.7*
COc1ccccc1N1CCN(C(=O)CSc2ccccc2)CC1 | -81.7*
O=C(NCc1nnnn1-c1ccc(F)cc1)c1ccc([N+](=O)[O-])o1 | -135.6*
COc1ccc(N2CCN(C(=O)c3ccc(NS(=O)(=O)c4cccs4)cc3)CC2)cc1 | -75.3*
Cc1ccc(N=C(c2cccs2)N2CCOCC2)cc1 | -65.8*
CN(C)c1ccc(/C=N\Nc2ccccn2)cc1 | -231.6*
Cc1c(NC(=O)c2ccc([N+](=O)[O-])o2)cccc1-c1nc2ncccc2o1 | -228.1*
Cc1csc(NC(=O)c2ccc3c(c2)OCO3)n1 | -81.0*
COc1ccc(NC(=O)Nc2nnc(-c3ccncc3)s2)cc1 | -100.4*
CCCCn1c(SCC(=O)N2c3ccccc3CCc3ccccc32)nc2c1c(=O)n(C)c(=O)n2C | 73.7
O=C(/C=C/c1ccccc1)Nc1ccc(Br)cn1 | -124.6*
COc1cc2oc3ccccc3c(=O)c2cc1OC | -119.6*
O=C(NC1CCCCC1)C(=S)NCc1ccccc1 | -71.1*
Cc1c(C(=O)OC2CCC(C)CC2)[nH]c2c1C(=O)CCC2 (stereo not given) | -78.8*
CCOc1ccc(/C=N/NC(=O)Cc2cccs2)cc1 | -84.6*
CC(C)=CC(=O)Nc1nc2ccc([N+](=O)[O-])cc2s1 | -83.0*
CSc1nc(N)c(C(=O)Nc2ccc([N+](=O)[O-])cc2)s1 | -66.2*
SMILES | aSyn UTR act
CCCCCCCn1c(NC(=O)CC)nc2ccccc21 | 68.1
Cc1cccc(/C=N/NC(=O)c2ccc(Br)cc2)c1 | -90.0*
COC(=O)c1ccc(COc2ccccc2/C=C(\C#N)C(=O)Nc2ccc(C)cc2)cc1 | -154.2*
Cc1ccnc(SCC(=O)N2CCc3ccccc32)n1 | -87.3*
Cc1[nH]n(-c2ccc(Cl)cc2)c(=O)c1C=Nc1ccc(S(=O)(=O)N2CCOCC2)cc1 | -68.8*
Cc1cc(Cl)ccc1NC(=O)c1ccc2c(c1)OCO2 | -230.6*
Cc1nn(C)c(C(=O)Nc2ccc(Br)cc2F)c1Br | -110.1*
COc1ccc(C(=O)/C=C/Nc2ccc(C)cn2)cc1OC | -139.9*
CCNC(=S)Nc1ccc(-c2nc3ccccc3[nH]2)cc1 | -161.5*
Cc1ccc2sc(-c3ccc(NC(=O)/C=C\C(=O)O)cc3)nc2c1 | -95.9*
Cc1cc(/C=C2\Cc3ccccc3C2=O)c(C)n1-c1ccccc1 | 51.6
O=C(Cn1cnc2c(oc3nc4c(cc32)CCCC4)c1=O)Nc1cccc(Cl)c1 | 66.3
CCCn1cnc2c(cnn2-c2ccc(F)cc2)c1=O | -115.1*
Cc1c(C(=O)N/N=C/c2ccc(N(C)C)cc2)[nH]c2ccc(Cl)cc12 | 73.5
Cc1cc(C)nc(Nc2n[nH]c(-c3ccc(C(C)(C)C)cc3)n2)n1 | -129.5*
COc1ccc(-c2nnc(NC(=O)C3CCCO3)s2)cc1 (stereo not given) | -111.9*
O=C(Nc1ccc2c(c1)OCO2)c1cncc(Br)c1 | -191.5*
CCOc1ccc(-c2cc(CCCC(=O)NCCc3ccccc3)no2)cc1 | 62.2
C/C(=N/NC(=O)c1cc2ccccc2cc1O)c1ccco1 | -64.3*
CC(=O)N1CCN=C1SCc1ccc(C(F)(F)F)cc1 | -84.8*
CC(C)C1COC(c2cccc3ccccc23)=N1 (stereo not given) | -115.2*
CCc1nnc(NC(=O)c2csc3c2CCC(C)C3)s1 (stereo not given) | -67.4*
CCOCC(=O)Nc1cccc(-c2nc3cccnc3s2)c1C | -62.7*
Cc1cc(/C=C2/NC(=O)N(c3ccccc3)C2=O)c(C)n1C(C)C | -64.2*
COc1ncnc2c1oc1ccccc12 | -71.0*
SMILES | aSyn UTR act
COc1ccc(C(=O)NCCSc2ccccc2)cc1OC | -129.2*
Cc1ccc(N=C2N=C(N)c3ccccc32)cc1C | -78.2*
O=C(Nc1ccc(F)cc1)c1ccc2snnc2c1 | -92.5*
CCN(C(=O)CN1C(=O)S/C(=C\C=C\c2ccccc2)C1=O)C1CCS(=O)(=O)C1 (stereo not given) | -117.6*
Cc1occc1C(=O)N/N=C/c1ccc2c(c1)OCO2 | -66.8*
COc1ccc(/C=C/C(=O)c2ccc(NC(=O)c3cccs3)cc2)cc1OC | -93.6*
COc1cccc(C(=O)Nc2cc3c(cc2Cl)OCCCO3)c1 | -130.2*
O=C(CN1CCOCC1)Nc1ccc(-c2nc3ccccc3[nH]2)cc1 | -110.6*
Cc1ccc(NC(=O)c2ccc(CSc3nnc(C)s3)cc2)cc1 | -75.0*
COC(=O)C1=C(Nc2ccccc2NC(=O)c2ccccc2C(=O)O)CSC1 | -167.3*
Fc1ccc(NC(=S)Nc2cccc3ccccc23)cc1 | -84.1*
Cc1ccc(NC(=O)c2cnccn2)c(Br)c1 | -87.3*
N/C(=N\OC(=O)c1csnn1)c1ccc(C(F)(F)F)cc1 | -67.4*
C[C@@H]1C=CC(=O)O[C@@H]1c1ccc(Cl)cc1 | -193.8*
Nc1ccc(Oc2cccc(Oc3ccc(N)cc3)c2)cc1 | 87.2
S=C(Nc1ccc2c(c1)OCO2)Nc1ccc2c(c1)OCO2 | -107.3*
Cc1cc(-c2ccc(Cl)s2)n[nH]1 | -79.6*
O=C1CC(c2ccco2)CC2=C1C1c3ccccc3C(=O)N1c1ccccc1N2 (stereo not given) | -113.6*
Cc1ccc(OCc2ccc(C(=O)O)o2)cc1C | -188.3*
CC(=O)c1c(C)[nH]c(C(=O)CSc2ccc(F)cc2)c1C | -182.0*
CCOc1ccc(CNc2nc3ccccc3n2C)cc1 | -125.2*
COCc1cc(C)nc(SCC(=O)c2ccc(O)c(O)c2)c1C#N | -79.8*
CCOC(=O)C1(Cc2cccc(OC)c2)CCCN(C(=O)c2ccccc2C)C1 (stereo not given) | -84.4*
COC(=O)C1=C(NC(=O)c2ccc(C)c(C)c2)CCS1 | -76.3*
Cc1c(NC(=O)Nc2ccc3c(c2)OCO3)cccc1[N+](=O)[O-] | -96.2*
SMILES | aSyn UTR act
O=[N+]([O-])c1cccc(/C=N/Nc2ccccn2)c1 | -229.7*
Cc1ccc(-c2noc(CNc3ccccc3)n2)cc1 | -77.8*
Fc1ccccc1-c1nc2ccccc2[nH]1 | -127.8*
N/C(=N\OC(=O)c1cc(Cl)ccc1Cl)c1cccnc1 | -130.7*
COc1cc(/C=N/N=C2/NC(=O)C(CC(=O)O)S2)ccc1OCc1ccc(Cl)cc1 (stereo not given) | -148.6*
O=C(CNC(=S)NC(=O)C1CCCCC1)c1ccccc1 | -125.7*
CCN(CC)S(=O)(=O)c1cccc(NC(=O)c2cc3ccccc3o2)c1 | -126.2*
CCOC(=O)c1sc2nc(CSc3ccccc3)nc(N3CCCN(C)CC3)c2c1C | 78.3
CC(=O)O[C@H]1C(=O)[C@@]2(C)[C@H]([C@H](OC(=O)c3ccccc3)[C@]3(O)C[C@H](OC(=O)[C@H](O)C(NC(=O)c4ccccc4)c4ccccc4)C(C)=C1C3(C)C)[C@]1(OC(C)=O)CO[C@@H]1C[C@@H]2O (stereo not given in full) | 72.3
Cc1cc2ncc(-c3ccc(Cl)cc3)cn2n1 | -83.8*
CCOc1ccc(/C=C/C2=Cc3c(sc(NC(=O)CSc4n[nH]c(N)n4)c3C#N)C(C)(C)C2)cc1 | -95.0*
O=C(CSc1nnc(NC(=O)c2ccc(F)cc2)s1)NC1CC1 | -79.4*
